The values below come from PubChem BioAssay AID1490 (National Center for Advancing Translational Sciences (NCATS), 2009).

Hit rate of the full screen: of about 310,000 compounds, about 11,000 (3.5%) were called active. About 4% were inconclusive and are not listed. The sample as a whole holds a higher share of actives than the screen did. A number with no mark means an inactive call. Calls follow the shape of the dose curve; as a rule, active = well fitted inhibition curve with a large enough effect; inconclusive = small, poorly fitted or top-dose-only effect, or another doubt; inactive = no such curve, though single readings can be large or run the other way.
Potency is read from the fitted curve at half-maximal effect.

The experiment has as its target 4'-phosphopantetheinyl transferase ffp (Bacillus subtilis) (UniProt Q9F4F7). Description: qHTS Assay for Inhibitors of Bacillus subtilis Sfp phosphopantetheinyl transferase (PPTase).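 Also: the enzyme is Sfp with the accession as filed and its product quenches rhodamine fluorescence.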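 As to largest response in the series, negative = inhibition: 0% = enzyme reaction without inhibitor and -100% = no enzyme wells.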 The note with it: Biochemical Sfp PPTase activity. The essentials:
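Fluorescence-quenching assay with 15 nM Sfp, 5 uM rhodamine-CoA and 12.5 uM BHQ-2-labelled ybbR peptide in pH 7.6 Hepes/MgCl2 buffer. Enzyme was pre-incubated with compound for 15 min at room temperature. Rate was taken from the 30-min fluorescence change (525/598 nm).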
`COc1ccc(C(=O)/C=C/c2cccnc2)c(OC)c1`: the largest response in the series, negative = inhibition was 9.73%. In the case of `CC(=O)N1CCN(c2ccc(NCc3ccc(C(C)C)cc3)cc2)CC1`, the Potency is 50.1 µM (active).

`Cc1ccc(OCC(=O)Nc2nnc(-c3ccco3)s2)cc1`: the Potency was 79.4 µM (active). As for `COc1ccc(/C=N/Nc2ccccc2C(=O)O)cc1`, the largest response in the series, negative = inhibition is 11.5%. Still for that read-out and setting: in the case of `CN(C(=O)c1cccc([N+](=O)[O-])c1)c1ccccc1C(=O)NCc1ccccc1` it was 15.3%; in that of `CCO/C=C1\C(=O)N(c2ccc(OCC)cc2)C(=O)c2ccccc21`, 3.31%; in that of `Cc1ccc2c(N)c(C(=O)c3ccccc3)sc2n1`, -25.4%. In the case of `CCCCn1c(N)c(N(CC)C(=O)c2ccccc2C(F)(F)F)c(=O)[nH]c1=O`, the largest response in the series, negative = inhibition was 6.91%. Take `CC(C)(C)NS(=O)(=O)c1ccc(NC(=O)C2CCCO2)cc1` (centres undefined): the largest response in the series, negative = inhibition is 9.67%.

Regarding `COC(=O)[C@]1(S(=O)(=O)c2ccccc2)C[C@@H]2ON=C(c3ccc(OC)cc3)[C@@H]2C1`, the largest response in the series, negative = inhibition is -3.07%.

Turning to `O=c1/c(=C/c2ccc(CNS(=O)(=O)c3ccccc3)o2)sc2n1CCN=2`, the Potency is 50.1 µM (active).

Consider `N=c1n(CCc2ccccc2)c2ccccc2n1Cc1ccccc1F`, for which the Potency was 50.1 µM (active).

On to `COc1ccc(C(=O)NC(C)Cn2nc(C)cc2C)cc1OC1CCN(C(C)=O)CC1` (centres undefined), for which the largest response in the series, negative = inhibition is 12.4%. Still for that read-out and setting: to `Cc1sc2ncn(CC(=O)NCCCC(=O)N(C)Cc3ccccc3)c(=O)c2c1C` belongs 13.5%; to `CCOc1ccc(CCNC(=O)Nc2ccccc2)cc1OCC`, 11.9%. On the same count and under the same terms, in the case of `CCCCN1C(=O)/C(=C2/Sc3ccc(Cl)cc3N2CC)SC1=S` it was 3.35%.

In the case of `N[C@@H](Cc1ccccc1)C(=O)N1CCC(C(=O)NCC(=O)Nc2ccc(F)cc2)CC1`, the largest response in the series, negative = inhibition is -3.37%. The same measure, in the same setting: to `CC(=O)Nc1cccc(C(=O)OCN2C(=O)c3ccccc3C2=O)c1` belongs 7.23%. With `CC(C)[C@@H](NC(=O)OC(C)(C)C)C(=O)NCC1CCC(C(=O)N[C@@H](Cc2ccccc2)C(=O)O)CC1` (some centres undefined), the largest response in the series, negative = inhibition is 6.54%.

Turning to `CC(C)(Oc1ccc(C2CC2(Cl)Cl)cc1)C(=O)O` (centres undefined), the largest response in the series, negative = inhibition was 18%. Same read-out and setting: to `O=C(O)CCC(=O)N(Cc1ccccc1)Cc1ccccc1` belongs 17.6%. In the case of `C/C(=N\Nc1ccc(S(N)(=O)=O)cc1[N+](=O)[O-])c1cccs1`, the largest response in the series, negative = inhibition is 0.687%.

`CCn1cc(C(=O)NCCCN2CCCCCC2)c(=O)c2cc(S(=O)(=O)N3CCc4ccccc4C3)ccc21`: the Potency is 89.1 µM (active). Regarding `Cc1cnc(C(=O)OCc2c(C)cc(C(C)(C)C)cc2C)cn1`, the largest response in the series, negative = inhibition is -9.1%. Regarding `O=C(Nc1nc2ccc([N+](=O)[O-])cc2s1)c1ccc(S(=O)(=O)N2CCCc3ccccc32)cc1`, the largest response in the series, negative = inhibition is -0.333%. On the same count and under the same terms, in the case of `O=C(Nc1ncc([N+](=O)[O-])s1)C1COc2ccccc2O1` (centres undefined) it was -25.4%; in that of `Cc1ccc(N(Cc2ccccc2O)C(=O)c2ccccc2F)cc1`, 8.31%; in that of `O=C(Nc1ccc(-n2cccn2)cc1)C1CCN(Cc2ccsc2)CC1`, -0.783%. In the case of `CC1CCN(CC(=O)Nc2nccs2)CC1`, the largest response in the series, negative = inhibition is 6.83%.

With `COC(=O)[C@@]1(Cc2ccccc2)[C@H]2c3cc(C(=O)N4CCCC4)n(Cc4ccc(C)o4)c3C[C@H]2CN1C(=O)c1ccccc1`, the Potency is 56.2 µM (active). Still for that read-out and setting: to `Cn1c(CC(=O)Nc2ccccc2)nnc1SCC(=O)c1ccccc1` belongs 35.5 µM (active). As to `CC(=O)c1cc2c(cc1NC(=O)Cn1nc(-c3ccc(F)cc3)ccc1=O)OCO2`, the largest response in the series, negative = inhibition is 8.25%. The same measure, in the same setting: in the case of `Cc1ccc(C2CC2C(=O)NN)cc1` (centres undefined) it was 6.91%; in that of `CCCCc1nc(SCC(=O)Nc2nnc(C(C)C)s2)n[nH]1`, 2.56%; in that of `CCN(CC)CCCNC(=O)COc1ccc2oc3c(c2c1)CCCC3`, 3.63%.

On to `Cc1[nH][nH]c(=O)c1C(c1ccc2c(c1)OCO2)c1c(C)[nH][nH]c1=O`, for which the largest response in the series, negative = inhibition was 5.9%. Same read-out and setting: in the case of `CCOC(=O)N1CCN(S(=O)(=O)c2ccc(-n3cnnn3)cc2)CC1` it was 6.31%; in that of `O=C(CNC(=O)C(c1ccccc1)c1ccccc1)N/N=C\c1ccc2c(c1)OCO2`, -10.2%; in that of `O=C(NC1CCCC1)c1cc(-c2ccccc2)on1`, 11.2%. Same read-out and setting: in the case of `O=C1CCC([N+](=O)[O-])C(c2ccccc2Br)N1` (centres undefined) it was 15.7%.

Take `CCOc1ccc(NC(=S)NC(=O)/C=C/c2ccc(OC)cc2)c([N+](=O)[O-])c1`: the Potency was 70.8 µM (active). In the case of `COc1ccc(CCNC(=O)CCc2cn(C)c3ccccc23)c(OC)c1`, the largest response in the series, negative = inhibition is 10.4%. For the compound `COc1ccc(-c2oc3ncnc(NCCCO)c3c2-c2ccc(OC)cc2)cc1`, the largest response in the series, negative = inhibition is -12.6%. The same measure, in the same setting: to `c1ccc2nc(C3=NCCN3)cnc2c1` belongs 2.82%; to `O=c1oc(-c2ccco2)nc2sc3c(c12)CCCCC3`, 2.61%; to `COc1cc(-c2c(-c3ccc4c(c3)OCO4)noc2C)ccc1F`, -12.4%. As to `COc1cccc(C(=O)NNS(=O)(=O)c2ccc(F)cc2)c1`, the largest response in the series, negative = inhibition was -4.08%. `O=C(c1ccc(F)cc1)N1CCCC(C(=O)N2CCCCC2)C1` (centres undefined): the largest response in the series, negative = inhibition was 1.26%. Consider `O=C(NN1C(=O)C2C3C=CC(O3)C2C1=O)c1ccccc1` (centres undefined), for which the Potency is 44.7 µM (active). Consider `OCCN1CCN(C(=S)c2ccc(-c3ccccc3)cc2)CC1`, for which the Potency was 7.08 µM (active).

`CC(=O)c1cccc(OCc2cc(C(=O)NC(C)Cc3cccnc3)no2)c1` (centres undefined): the largest response in the series, negative = inhibition is 16.6%. Turning to `Cc1cc(C)c(NC(=O)CN2CCCCCC2)c(C)c1`, the largest response in the series, negative = inhibition is -2.37%. Still for that read-out and setting: to `CCOc1ccccc1CN1CCN(C2CCC2)CC1CCO` (centres undefined) belongs 17.6%; to `Cc1c(CC(=O)NCC(=O)NCC(=O)O)c(=O)oc2cc3oc4c(c3cc12)CCCC4`, -20.1%. On to `CCC(CC)c1nnc(NC(=O)C2CCN(C(=O)c3ccco3)CC2)s1`, for which the Potency was 39.8 µM (active). Consider `COC(=O)/C=C\C(=O)Nc1cccc([N+](=O)[O-])c1`, for which the Potency was 3.55 µM (active). With `Cc1cc(C)c(C#N)c(N2CCC(C(N)=O)CC2)n1`, the largest response in the series, negative = inhibition was 15.7%. On the same count and under the same terms, to `Cc1ccc(SCC(CC(C)C)N2CCN(CCc3ccccc3)CCC2=O)cc1` (centres undefined) belongs -29.9%; to `CCOC(=O)c1c(NC(=O)CSc2nnc(C)c(=O)[nH]2)sc2c1CCC2`, 12%. `CCc1ccc(-c2nn(-c3ccccc3)cc2CSC(=N)N)cc1`: the Potency was 39.8 µM (active). As for `O=C1Nc2cc(C(=O)N3CCN(c4ccc(F)cc4)CC3)ccc2NC1CSCc1cccc(F)c1` (centres undefined), the Potency is 44.7 µM (active). `Cc1nnc(N/N=C/c2cccs2)[nH]c1=O`: the Potency is 89.1 µM (active).

On to `COc1ccc(-n2cc(-c3ccccc3)c3c(=S)nc[nH]c32)cc1`, for which the largest response in the series, negative = inhibition was 7.93%. Still for that read-out and setting: to `Cc1ccc(C)c(NC(=O)CCC(=O)NNC(=O)c2cccs2)c1` belongs 3.73%. Take `CCc1c(C)nc(N)n2c(SCC(=O)NC3CCCCC3)nnc12`: the largest response in the series, negative = inhibition was 11.3%. The same measure, in the same setting: to `COc1ccc(C)cc1NC(=S)N1CCOCC1` belongs 3.26%; to `Cc1ccc(CC2CC(=O)N(c3nc(C)cc(C)n3)C2=O)cc1` (centres undefined), 0.267%; to `O=C(Nc1ccc(NC(=O)c2ccco2)c(Cl)c1)c1cccc([N+](=O)[O-])c1`, 5.01%. Turning to `COc1cc(C(C(=O)NC2CCCC2)N(Cc2ccccc2)C(=O)c2snc(C(N)=O)c2N)ccc1O` (centres undefined), the largest response in the series, negative = inhibition was 4.51%. Still for that read-out and setting: to `COc1ccc(NS(=O)(=O)c2cccc3nsnc23)cc1Cl` belongs 13.3%; to `O=C(NCCS(=O)(=O)N1CCN(c2ccccc2F)CC1)c1ccc(Br)o1`, 27.4%. With `Oc1c(C(c2ccco2)N2CCC3(CC2)OCCO3)sc2ncnn12` (centres undefined), the Potency was 28.2 µM (active). On to `CCn1c(SCC(=O)c2ccc3ccccc3c2)nnc1-c1cccs1`, for which the largest response in the series, negative = inhibition was -21.9%. Same read-out and setting: to `Oc1c(Cl)cc(Cl)cc1/C=N/c1ncn[nH]1` belongs -2.74%. As for `CC(N)(C(=O)O)c1ccc(-c2nn[nH]n2)cc1` (centres undefined), the Potency is 35.5 µM (active). As for `CC1CCN(S(=O)(=O)c2ccc(NC(=O)C3CC(=O)N(c4ccccc4)C3)cc2)CC1` (centres undefined), the largest response in the series, negative = inhibition was 6.28%. The same measure, in the same setting: in the case of `CCOC(=O)N1CCN(C(=O)c2ccc3c(=O)n(CCc4ccc(OC)c(OC)c4)c(=O)[nH]c3c2)CC1` it was 8.01%. With `O=C(O)C1C2C=CC(C2)C1C(=O)N1CCN(CCO)CC1` (centres undefined), the Potency is 20 µM (active).

Regarding `CN(C)CCN(Cc1ccccc1)S(=O)(=O)c1csc(C(N)=O)c1`, the largest response in the series, negative = inhibition is 4.81%.

Regarding `Cc1nc2nc(SCC(=O)NCc3ccco3)nn2c(C)c1Cc1ccccc1`, the Potency is 50.1 µM (active). In the case of `CCOc1ccc2nc(Nc3nc4ccc(NC(C)=O)cc4s3)sc2c1`, the largest response in the series, negative = inhibition was -21.4%. Same read-out and setting: in the case of `Cc1cc(C(F)(F)F)nc(SCC(=O)Nc2nccs2)n1` it was -13.1%; in that of `CCOC(=O)/C(C#N)=C/c1ccc(N2CCCCC2)cc1`, -25.4%. The same measure, in the same setting: in the case of `C=CCn1c(CNC(=O)c2ccco2)nnc1SCC(=O)c1ccc(OC)cc1` it was 17.3%. On the same count and under the same terms, to `COCn1c(C(O)c2ccccc2)cc2ccccc21` (centres undefined) belongs 9.58%. Regarding `CCc1ccccc1NC(=O)c1ccc2c(c1)CCN2S(C)(=O)=O`, the largest response in the series, negative = inhibition was 10.6%. On the same count and under the same terms, to `CCn1c(SCc2ccccc2)nc2c(c1=O)SCC2` belongs 11.2%; to `CN(C)CCCNC(=O)c1cc(C(=O)Cc2ccc(Cl)cc2)c[nH]1`, 3.87%. The same measure, in the same setting: in the case of `NC(=O)CSc1nnc(NC(=O)c2ccc(Br)o2)s1` it was 4.59%. On to `COC(=O)c1c(NC(=O)C(=O)N2CCCCC2)sc2c1CC(C)(C)OC2`, for which the largest response in the series, negative = inhibition is -1.3%. Still for that read-out and setting: to `CCN(CC)CCN(C(=O)c1ccc(S(=O)(=O)N2CCOCC2)cc1)c1nc2cc3c(cc2s1)OCCO3` belongs 7.56%; to `O=C(NC(c1ccccc1)c1ccccc1)N1CCN(CCO)CC1`, 5.46%. As for `CCS(=O)(=O)c1cc([N+](=O)[O-])c(Sc2ccccc2N)s1`, the Potency was 3.98 µM (active).

For `COc1ccccc1C(=O)NC(=S)Nc1ccccc1N1CCCCC1`, the largest response in the series, negative = inhibition was 5.21%.
